Measured values: PubChem BioAssay AID1063 (University of Pittsburgh Molecular Library Screening Center, 2008)
The campaign covered roughly 200,000 compounds. About 18,000 (9%) were called active. The list comes from a sample in which actives are over-represented; it also holds similar structures and randomly drawn compounds. A number with no mark means an inactive call. No stated cut-off is given here; in the data, active means inhibition above about 50%; inactive means the rest.

test: antileishmanial activity against promastigotes – primary screen (AID 1063); settings: Leishmania major promastigotes, resazurin fluorescence viability; at 10 µM; hits give high values;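 further: promastigotes grown with compound for 44 hours at 28 °C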

SMILES | inhibition
C[n+]1ccccc1C1CCCC/C1=N\Nc1ccc([N+](=O)[O-])cc1[N+](=O)[O-] (stereo not drawn) | -1.09%
CCOC(=O)C1CCCN(C(=O)COc2ccc(N(C)S(=O)(=O)c3ccc(C)cc3)cc2)C1 (stereo not drawn) | 27.7%
OCCC#Cc1ccc(CN2CCN(Cc3ccsc3)C(CCO)C2)cc1 (stereo not drawn) | -0.59%
CC(C)Oc1ccc(CCc2nnc(SCC(=O)O)n2-c2ccccc2)cc1 | -8.77%
Cc1ccc2c(c1)C(c1ccccc1)N(C(=O)c1ccc(S(=O)(=O)N3CCOCC3)cc1)CC(=O)N2 (stereo not drawn) | 56.5% (active)
Cc1ccc(S(=O)(=O)N(C)C)cc1NC(=O)COC(=O)C1COc2ccccc2O1 (stereo not drawn) | 4.18%
CCn1c(SCC(=O)c2ccc3ccccc3c2)nnc1-c1cccs1 | -1.02%
CCOC(=O)C1(Cc2cccc(OC)c2)CCN(C(C)COC)CC1 (stereo not drawn) | 2.55%
CCN1CCN(CC(=O)Nc2sc3c(c2C#N)CCC3)CC1 | -1.23%
Cc1nc(N2CCOCC2)c2c(C)c(C(=O)Nc3ccc(C(F)(F)F)cc3)sc2n1 | 58.7% (active)
Cc1[nH]n(-c2cccc(Cl)c2)c(=O)c1-c1ccc(Cl)cc1 | 53.3% (active)
COc1ccc(-n2cc(CN(C)Cc3n[nH]c(=O)[nH]3)c(-c3cccc(F)c3)n2)cc1 | 2.9%
CCn1c(SCc2ccc(C)cc2)nnc1-c1nn(-c2ccccc2)ccc1=O | 5.13%
CC(=O)NC1(c2ccc(F)cc2)CCN(C(=O)c2c(F)cccc2F)CC1 | -1.81%
COc1ccc(S(=O)(=O)N2CCCCCC2)cc1C(=O)OCC(=O)Nc1cc(C)on1 | 3.73%
CCOCCCn1c(NN)nc2ccccc2c1=O | -5.56%
NC(=O)Cn1nc([N+](=O)[O-])nc1Oc1ccc(Br)cc1 | 33.2%
Cc1csc(CN(C)C(=O)CC2C(=O)NCCN2CC(C)(C)C)n1 (stereo not drawn) | -1.56%
COc1ccc(N(Cc2cc3cc(OC)ccc3[nH]c2=O)S(C)(=O)=O)cc1 | 2.96%
O=C(NCCCN1CCOCC1)c1ccc([N+](=O)[O-])cc1[N+](=O)[O-] | 57.7% (active)
Cc1ccc(NC(=O)CN2CCC(C(N)=O)CC2)cc1[N+](=O)[O-] | -1.6%
O=C(c1cccc([N+](=O)[O-])c1)N1CCN(C(=O)c2ccco2)CC1 | 0.98%
O=C(CN1CCN(c2ccc(O)cc2)CC1)NC1CCCc2ccccc21 (stereo not drawn) | 94.5% (active)
Cc1nnc(SCC(=O)NCCOc2ccc(Cl)cc2)n1-c1ccccc1 | -1.38%
O=C(CSc1nc2[nH]ncc2c(=O)n1-c1ccccc1)N1CCCc2ccccc21 | 15.2%
N=c1c2c3c(sc2ncn1N)CCCC3 | -4.1%
CC(C)C(=O)NCc1cc(-c2ccc(Cl)cc2)no1 | 1.34%
CCSc1nc(C)c(CCOc2cccc(C)c2)c(=O)[nH]1 | -3.36%
